KCNQ2 block: rat KCNQ2 potassium channel inhibitors, primary screen, cell-based, CHO-K1, FluxOR thallium flux, B-score; 20 min; hits give low values; 1.1% of 310,000 active; AID 2156, 2009; Potassium voltage-gated channel subfamily KQT member 2 (Rattus norvegicus), O88943; B-score at 10 µM;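 active = fluorescence ratio B-score at most minus 3 library SDs, with starting brightness B-score within 2 library SDs, cut at about -5.5 in these data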
KCNQ2 enhance: potentiators of rat KCNQ2 potassium channel; Potassium voltage-gated channel subfamily KQT member 2 (Rattus norvegicus), O88943; B-score at 10 µM; AID 2239, 2010; 0.54% of 310,000 active; CHO-K1 KCNQ2, FluxOR thallium flux fluorescence; hits give high values;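 active = fluorescence ratio B-score at least 3 SD of library B-scores, with initial fluorescence B-score within 3 of them, cut at about 5.3 in these data; same plate scores as AID 2156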;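 note: B-score of peak minus minimum over baseline fluorescence ratio after K+ and Tl+ stimulus; positive B-score means potentiation of KCNQ2 with more thallium influx and brighter signal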
Kir21 conf inh: mouse Kir2.1 channel blockers, retest, confirmation, cell-based, FluxOR thallium flux, duplicate | AID 2032, 2009 | 41% of 2,300 active | Kir2.1-expressing cells, FluxOR thallium flux fluorescence; hits give low values | Tl flux remaining, % of negative control (hits give low values), % at 10 µM | shares compounds with KCNQ2 enhance;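 active = Primary-screen hit whose thallium flux fell at least 3 control SD below untreated wells in both duplicates, with normal baseline fluorescence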
Target sequence (P35561 whole entry, looked up): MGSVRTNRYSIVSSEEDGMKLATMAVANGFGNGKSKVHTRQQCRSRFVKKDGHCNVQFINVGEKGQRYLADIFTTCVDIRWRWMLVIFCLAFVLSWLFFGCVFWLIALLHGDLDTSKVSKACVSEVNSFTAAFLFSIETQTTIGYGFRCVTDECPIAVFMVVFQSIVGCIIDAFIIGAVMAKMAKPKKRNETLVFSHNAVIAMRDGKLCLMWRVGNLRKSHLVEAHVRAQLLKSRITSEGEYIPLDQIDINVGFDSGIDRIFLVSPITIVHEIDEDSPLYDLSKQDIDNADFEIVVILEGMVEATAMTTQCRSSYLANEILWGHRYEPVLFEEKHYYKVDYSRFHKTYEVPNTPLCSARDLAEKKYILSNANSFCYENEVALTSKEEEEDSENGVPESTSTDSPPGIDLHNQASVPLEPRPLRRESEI
HEK293 Tl flux: alters thallium flux in parental HEK293 cells, Kir2.1 counter-screen; shares compounds with KCNQ2 enhance; FluxOR thallium flux fluorescence; 0% = unstimulated blank wells; FluxOR signal as % of negative control (100 = no effect), % at 10 µM; 19% of 2,300 active; AID 2105;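 active = dye signal at least 3 control SD above or below untreated wells in both duplicates, raw fluorescence within 3, either direction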;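 note: percent is based on the flux ratio of peak minus minimum fluorescence over baseline F0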
CHO-K1 Tl ctr: nonspecific thallium flux increase in parental CHO-K1, confirmation, counter-screen for KCNQ2 potentiator project, cell-based, FluxOR thallium flux, duplicate. parental CHO-K1 cells, FluxOR thallium flux fluorescence; zero = vehicle mean+3SD, 100% = vehicle-minus-blank window. AID 2282, 2010. shares compounds with KCNQ2 enhance. 43% of 1,200 active. activity increase over 3SD of controls, % at 10 µM;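 active = signal rise of at least 3 SD above the untreated control mean, in both duplicate wells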;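 note: counter screen of KCNQ2 potentiator hits so any rise reflects channel-independent effects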
KCNQ1 pot spec: human KCNQ1 channel potentiation off-target, confirmation, selectivity assay for KCNQ2 potentiator project, cell-based, CHO, FluxOR thallium flux. shares compounds with KCNQ2 enhance. CHO KCNQ1 stable, FluxOR thallium flux fluorescence; beyond 3SD, as % of vehicle-control signal. activation over 3SD threshold, % at 10 µM. 28% of 1,200 active;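 active = fluorescence ratio rise of at least 3 SD of vehicle wells above their mean, in both replicate wells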
KCNQ2 pot confirm: rat KCNQ2 channel potentiators, confirmation, cell-based, CHO, FluxOR thallium flux, duplicate. potentiation, less the hit threshold, % at 10 µM. shares compounds with KCNQ2 enhance. 68% of 1,200 active. AID 2287, 2010. CHO-KCNQ2 cells, FluxOR thallium flux fluorescence;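 active = fluorescence ratio rising 3 SD or more over the vehicle control mean in both replicates, plus primary screen hit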;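 note: peak minus minimum thallium fluorescence divided by baseline after K/Tl stimulus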
Kir21 spec: mouse Kir2.1 channel activation off-target, confirmation, selectivity assay for KCNQ2 potentiator project, cell-based, HEK293, FluxOR thallium flux; shares compounds with KCNQ2 enhance; HEK293 Kir2.1, FluxOR thallium flux fluorescence; activity over 3SD threshold, % at 10 µM; 2% of 1,200 active;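 active = fluorescence ratio rise of at least 3 SD above the vehicle-control mean, seen in both replicates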
KCNQ2 W236L MoA: potentiators of retigabine-insensitive KCNQ2 W236L, mechanism study for KCNQ2 potentiator project, cell-based, rat KCNQ2 W236L, CHO, automated patch clamp. shares compounds with KCNQ2 enhance. automated patch clamp current. current increase over 3SD of negative controls (%), hits give high values, % at 25 µM. 10% of 940 active. AID 2558, 2010;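 active = current increase at least 3 SD of the untreated controls above them in both duplicate recordings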
Each line names hits and unclear results; the compound was inactive in the other large screens (follow-up assays come after a bar, where shown). Sampled rows, rich in hits. Any-hit rate of the full collection: about 1.6%.

CC1CN(C(=O)CCC(=O)NCc2ccc(Cl)cc2)c2ccccc2O1 (configuration not stated)	none (no result: KCNQ2 enhance)
O=C(CSc1nnc(-c2ccc(Cl)cc2)n1Cc1ccco1)Nc1ccc2c(c1)OCCO2	none
COc1cc(NC(=O)CSc2nc(C)c(C)c(C)n2)cc(OC)c1	none
O=C(N/N=C/c1cccnc1)c1cc(Br)ccc1O	none (no result: KCNQ2 enhance)
COc1ccccc1CNCc1ccc(OC)c2ccccc12	none | Kir21 conf inh 36% | HEK293 Tl flux inactive
CCOC(=O)c1c(-c2ccccc2)c2cc(OC)ccc2n1CCCN(C)C	none (no result: KCNQ2 enhance) | Kir21 conf inh 36.0% | HEK293 Tl flux inactive
CCN=C(NCC)SC1CC(=O)N(c2ccccc2)C1=O (configuration not stated)	none (no result: KCNQ2 enhance)
O=C(OCC(=O)N(CCc1ccccc1)Cc1ccccc1)c1cccc(O)c1	none (no result: KCNQ2 enhance)
COc1ccc(/C=C/c2cc(=O)c3cc(Cl)ccc3o2)cc1	none (no result: KCNQ2 enhance) | Kir21 conf inh inactive | HEK293 Tl flux inactive
CC(C)(C)c1cc(Cl)ccc1OCCn1ccnc1	none
Cc1cc(Cl)c(OCCCNCc2ccccc2)c(Br)c1	none (no result: KCNQ2 enhance)
CCn1nc(C(=O)OCc2c(C)noc2C)c2ccccc2c1=O	KCNQ2 enhance 8.4 | Kir21 conf inh inactive | HEK293 Tl flux inactive | CHO-K1 Tl ctr 77.2 | KCNQ1 pot spec inactive | KCNQ2 pot confirm inactive | Kir21 spec inactive
COc1ccc(C(=O)Nc2c(N)nc(SCC(=O)c3ccccc3)[nH]c2=O)cc1	none (no result: KCNQ2 enhance)
O=C(CC(c1ccccc1)c1ccccc1)NCC1CCCO1 (configuration not stated)	none (no result: KCNQ2 enhance)
O=C(/C(=C\c1ccccc1)c1nc2ccccc2[nH]1)c1ccc(Cl)cc1	none
CC(NC(=S)NC1CCCCC1)c1ccc(C(C)(C)C)cc1 (configuration not stated)	KCNQ2 enhance 9.86 | Kir21 conf inh inactive | HEK293 Tl flux inactive | CHO-K1 Tl ctr inactive | KCNQ1 pot spec inactive | KCNQ2 pot confirm 16.3 | Kir21 spec inactive | KCNQ2 W236L MoA inactive
Cc1cc(NC(=O)c2cccs2)ncc1NC(=O)C(C)(C)C	none
Cc1ccccc1Cn1c(=N)n(CC(O)c2ccco2)c2ccccc21 (configuration not stated)	none (no result: KCNQ2 enhance) | Kir21 conf inh 63.5% | HEK293 Tl flux inactive
CN(C)CCCN(C(=O)c1ccc2c(c1)OCCO2)c1nc2ccc(Cl)cc2s1	none (no result: KCNQ2 enhance) | Kir21 conf inh 54% | HEK293 Tl flux inactive
Cc1ccc2nc(CCCc3nc4ccc(C)cc4[nH]3)[nH]c2c1	none (no result: KCNQ2 enhance) | Kir21 conf inh 70% | HEK293 Tl flux inactive
O=C(CN1CCc2ccccc2C1)Nc1ccc(F)cc1F	none (no result: KCNQ2 enhance)
O=C(c1cccnc1)N1N=C(C2CC2)CC1(O)C(F)(F)F (configuration not stated)	none
O=C(NCc1ccc(F)cc1)C(c1cccnc1)N(C(=O)c1csnn1)c1ccccc1 (configuration not stated)	none (no result: KCNQ2 enhance)
COc1cc([N+](=O)[O-])ccc1NC(=O)N1CCCCCC1	none
CC(=O)c1ccc(S(=O)(=O)Oc2ccc(-c3ccc(C(=O)O)cc3)cc2)cc1	none
O=C(COn1nnc2ccc(Cl)cc21)Nc1ccc(F)cc1	none (no result: KCNQ2 enhance)
CC(C)(C)c1ccccc1OCC(=O)Nc1ccccc1C(=O)NCc1cccnc1	none | Kir21 conf inh 77% | HEK293 Tl flux inactive
CC(C)(C)c1ccc(OCC(=O)NNC(=S)NC(=O)c2ccco2)c(Br)c1	none (no result: KCNQ2 enhance)
Clc1ccc(CN2CCN(c3ncccn3)CC2)c(Cl)c1	none
COc1ccc(CNCc2ccc(OC)c3ccccc23)cc1	none | Kir21 conf inh 20% | HEK293 Tl flux inactive
CC(C)(C)c1nn(-c2ccccc2)c2[nH]c(=O)c(C=O)cc12	KCNQ2 enhance 6.8 | Kir21 conf inh inactive | HEK293 Tl flux inactive | CHO-K1 Tl ctr 4.4 | KCNQ1 pot spec 12.4 | KCNQ2 pot confirm inactive | Kir21 spec inactive
O=C(CSc1ccc(Br)cc1)NCC(c1cccs1)N1CCOCC1 (configuration not stated)	KCNQ2 enhance 6.8 | CHO-K1 Tl ctr inactive | KCNQ1 pot spec inactive | KCNQ2 pot confirm 7.9 | Kir21 spec inactive | KCNQ2 W236L MoA inactive
CCCCCCCCNc1ncnc2ccccc12	none (no result: KCNQ2 enhance) | Kir21 conf inh inactive | HEK293 Tl flux 128%
Cc1cc2nc(-c3ccc(=O)[nH]c3)n(Cc3ccccc3)c2cc1C	none (no result: KCNQ2 enhance)
O=C(O)c1cc(-c2ccc(-c3ccc(F)cc3)o2)nc2ccccc12	none
CC(NC(=O)CCNC(=O)c1ccco1)c1ccccc1 (configuration not stated)	none
COc1cc(OC)cc(C(=O)N[C@H](C(=O)Nc2cc(F)ccc2C)C(C)C)c1	none (no result: KCNQ2 enhance)
O=S(=O)(c1ccc(Cl)cc1)N1CCCC1c1nc2ccccc2s1 (configuration not stated)	none (no result: KCNQ2 enhance)
Cc1ccc(OCC(=O)NC2CCCCCC2)cc1C	KCNQ2 enhance 6.52 | Kir21 conf inh inactive | HEK293 Tl flux inactive | CHO-K1 Tl ctr inactive | KCNQ1 pot spec inactive | KCNQ2 pot confirm 2.0 | Kir21 spec inactive | KCNQ2 W236L MoA inactive
CCOC(=O)C1(CC2CCCCO2)CCN(Cc2cc3ccccc3[nH]2)CC1 (configuration not stated)	KCNQ2 enhance 8.4 | CHO-K1 Tl ctr inactive | KCNQ1 pot spec inactive | KCNQ2 pot confirm inactive | Kir21 spec inactive
Brc1nnc2n1-c1ccccc1Sc1ccccc1-2	none | Kir21 conf inh 27.5% | HEK293 Tl flux 65.5%
COc1ccccc1C(CNC(=O)C(C)Oc1ccc(Br)cc1)N1CCCC1 (configuration not stated)	none | Kir21 conf inh inactive | HEK293 Tl flux inactive

Screening data: PubChem BioAssay, Johns Hopkins Ion Channel Center
